Records with an inconclusive call do not appear. Active and inactive are the calls of the source. Unless noted, the call rests on the fitted dose curve; in most records, active means well fitted curve in the direction sought with a large enough effect; inconclusive means small, poorly fitted or top-dose-only effect, or another doubt; inactive means no such curve, though single readings can be large; an effect the other way counts as inactive or inconclusive.
What was measured:
[1] = Validation screen for inhibitors of Lassa infection (AID 463096; calls by dose curve; further: potency means the concentration at half of the fitted maximal effect)
[2] = Validation screen for small molecules that induce DNA re-replication in MCF 10A normal breast cells (AID 463097); further: nearly all actives have a fitted effect of over 60% in size; further: potency means the concentration at half of the fitted maximal effect
Procedure, shortened: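 Image-based qHTS: normal breast cells are incubated with compound for 48 hr, stained with Hoechst, and scanned for total nuclear fluorescence. Compounds raising the fraction of nuclei with elevated DNA content count as re-replication inducers.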

[3] = target: Tumor susceptibility gene 101 protein (Homo sapiens) (UniProt Q99816); test: qHTS Validation Assay for Iinhibitors of HIV-1 Budding by Blocking the Interaction of PTAP/TSG101 (AID 485342; calls by dose curve)
Procedure, shortened: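 Binding of a FITC-tagged PTAP-motif peptide (50 nM) to the Tsg101 binding domain (10 uM) is monitored by fluorescence polarization. Compounds are pin-delivered before peptide addition, and incubation runs 20 min at room temperature.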

[4] = qHTS Validation Assay to Find Inhibitors of Chronic Active B-Cell Receptor Signaling (AID 485345; active means well fitted curve in the direction sought with a large enough effect in the main read-out, with a control signal flat, not every such curve was filed as active)
Procedure, shortened: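 TMD8 ABC-DLBCL cells stably carrying doxycycline-inducible IkappaBalpha–green luciferase fusion plus unfused red luciferase; compounds 46 uM to 3 nM, 4 h at 37C with doxycycline. Corrected green/red luminescence ratio normalized to 10 uM MG-132 and basal cell wells; curves fitted.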

[5] = target: Beta-2 adrenergic receptor (Homo sapiens) (UniProt P07550); test: qHTS validation assay of beta-arrestin-biased ligands of beta2-adrenergic receptor (AID 485366)
Procedure, shortened: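 Tango cells expressing recombinant beta2-AR and beta-arrestin with tTA-driven luciferase, in DMEM with 1% FBS. Compounds were titrated up to 46 microM for 18 hr at 37 degrees C. Luminescence was read 15 min after substrate; curves were fitted and class-assigned.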

[6] = target: ATP-dependent 6-phosphofructokinase (Trypanosoma brucei brucei) (UniProt O15648); test: qHTS Validation Assay to Find Inhibitors of T. brucei phosphofructokinase (AID 485368); further: potency means the concentration at half of the fitted maximal effect
Procedure, shortened: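 Activity was read as ADP production by luminescence (ADP-Glo) after 45 min at room temperature. The enzyme was 1.25nM PFK in 0.1M TEA pH 8.0 with 0.5 mM F6P, 0.1mM ATP and 5 mM MgCl2. Compounds were titrated up to 57 uM and % activity normalized to no-enzyme and full-enzyme controls.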

[7] = Quantitative high throughput screen for delayed death inhibitors of the malarial parasite plastid, 96 hour incubation (AID 488745); further: nearly all actives have a fitted effect of over 70% in size; further: potency means the concentration at half of the fitted maximal effect
Procedure, shortened: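 P. falciparum carrying an integrated firefly luciferase reporter, grown in erythrocytes (2% hematocrit, 0.1% parasitemia final) in RPMI 1640/0.5% Albumax, was exposed to compound for 96 h (two generations) at 37 C, 5% CO2. Luminescence decrease indicated growth inhibition.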

[8] = Quantitative high throughput screen for delayed death inhibitors of the malarial parasite plastid, 48 hour incubation (AID 488752); further: nearly all actives have a fitted effect of over 65% in size; further: potency means the concentration at half of the fitted maximal effect
Procedure, shortened: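 Erythrocytes infected with P. falciparum carrying an integrated firefly luciferase reporter (2% hematocrit, 0.1% parasitemia final) were exposed to compounds in RPMI 1640/0.5% Albumax for 48 h at 37 C, 5% CO2. Growth inhibition was scored as reduced luminescence.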

[9] = target: Thioredoxin reductase 1, cytoplasmic (Rattus norvegicus) (UniProt O89049); test: qHTS Assay for Substrates of Mammalian Selenoprotein Thioredoxin Reductase 1 (TrxR1) (AID 488772);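 further: NADPH fluorescence in the first read after selenite addition and not the 8 min delta; series mostly up to about 57 µM; a drop in NADPH fluorescence below the no-compound background marks a TrxR1 substrate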
Procedure, shortened: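 Quantitative HTS in Tris-HCl buffer at pH 7.5 with EDTA and Tween-20, using rat TrxR1, 400 uM NADPH and 400 uM selenite (final). A fall in initial NADPH fluorescence relative to background marked substrate behaviour.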

[10] = target: Thioredoxin reductase 1, cytoplasmic (Rattus norvegicus) (UniProt O89049); test: qHTS Assay for Inhibitors of Mammalian Selenoprotein Thioredoxin Reductase 1 (TrxR1) (AID 488773); conditions: Potency: inhibition; further: nearly all actives have a fitted effect of over 40% in size; further: potency means the concentration at half of the fitted maximal effect
Procedure, shortened: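 Steps: enzyme (90 nM) plus NADPH (400 uM final), 5 min at ~22 deg C; compound added, 15 min; selenite (400 uM final) added; fluorescence followed for 8 min. Concentration-response curves derived from the normalized delta values.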

Measured: Potency

Tumor susceptibility gene 101 protein (Homo sapiens), sequence (Q99816 whole entry, looked up, the tested form may be a part): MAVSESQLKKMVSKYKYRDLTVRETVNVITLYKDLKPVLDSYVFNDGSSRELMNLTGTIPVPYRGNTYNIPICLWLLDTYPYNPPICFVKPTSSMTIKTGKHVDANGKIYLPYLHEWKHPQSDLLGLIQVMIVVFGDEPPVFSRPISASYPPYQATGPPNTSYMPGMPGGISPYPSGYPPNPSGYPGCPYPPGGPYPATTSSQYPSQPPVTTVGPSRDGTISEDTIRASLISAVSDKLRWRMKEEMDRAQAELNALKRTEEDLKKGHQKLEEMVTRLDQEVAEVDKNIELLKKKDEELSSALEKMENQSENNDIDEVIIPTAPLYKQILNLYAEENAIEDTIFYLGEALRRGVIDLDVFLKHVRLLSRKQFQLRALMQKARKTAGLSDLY
Thioredoxin reductase 1, cytoplasmic (Rattus norvegicus), sequence (O89049 whole entry, looked up): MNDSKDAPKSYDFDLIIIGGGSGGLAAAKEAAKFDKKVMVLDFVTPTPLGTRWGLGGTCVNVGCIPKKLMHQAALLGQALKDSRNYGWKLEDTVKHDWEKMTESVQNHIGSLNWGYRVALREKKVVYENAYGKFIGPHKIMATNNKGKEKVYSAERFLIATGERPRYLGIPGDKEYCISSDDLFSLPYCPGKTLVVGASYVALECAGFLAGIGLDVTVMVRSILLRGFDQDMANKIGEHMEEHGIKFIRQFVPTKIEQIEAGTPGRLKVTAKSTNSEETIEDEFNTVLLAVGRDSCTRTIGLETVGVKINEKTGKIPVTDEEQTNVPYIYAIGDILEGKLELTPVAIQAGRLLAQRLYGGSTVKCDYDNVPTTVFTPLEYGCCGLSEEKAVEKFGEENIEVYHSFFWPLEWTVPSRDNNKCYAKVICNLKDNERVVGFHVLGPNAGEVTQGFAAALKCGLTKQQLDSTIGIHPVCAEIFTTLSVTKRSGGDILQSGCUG
ATP-dependent 6-phosphofructokinase (Trypanosoma brucei brucei), sequence (O15648 whole entry, looked up): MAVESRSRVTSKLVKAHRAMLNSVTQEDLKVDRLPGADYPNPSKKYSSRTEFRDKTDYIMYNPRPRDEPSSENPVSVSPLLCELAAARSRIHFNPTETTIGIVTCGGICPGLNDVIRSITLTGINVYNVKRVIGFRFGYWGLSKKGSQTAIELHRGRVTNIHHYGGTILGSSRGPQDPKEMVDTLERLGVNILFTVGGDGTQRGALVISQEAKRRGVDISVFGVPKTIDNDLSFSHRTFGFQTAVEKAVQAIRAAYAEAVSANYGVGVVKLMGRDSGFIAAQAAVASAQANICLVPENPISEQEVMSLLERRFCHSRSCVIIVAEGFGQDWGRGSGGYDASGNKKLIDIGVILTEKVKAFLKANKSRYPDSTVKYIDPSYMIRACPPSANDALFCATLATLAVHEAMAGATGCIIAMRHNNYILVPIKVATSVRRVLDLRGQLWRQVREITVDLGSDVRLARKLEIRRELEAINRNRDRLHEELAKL
Beta-2 adrenergic receptor (Homo sapiens), sequence (P07550 whole entry, looked up): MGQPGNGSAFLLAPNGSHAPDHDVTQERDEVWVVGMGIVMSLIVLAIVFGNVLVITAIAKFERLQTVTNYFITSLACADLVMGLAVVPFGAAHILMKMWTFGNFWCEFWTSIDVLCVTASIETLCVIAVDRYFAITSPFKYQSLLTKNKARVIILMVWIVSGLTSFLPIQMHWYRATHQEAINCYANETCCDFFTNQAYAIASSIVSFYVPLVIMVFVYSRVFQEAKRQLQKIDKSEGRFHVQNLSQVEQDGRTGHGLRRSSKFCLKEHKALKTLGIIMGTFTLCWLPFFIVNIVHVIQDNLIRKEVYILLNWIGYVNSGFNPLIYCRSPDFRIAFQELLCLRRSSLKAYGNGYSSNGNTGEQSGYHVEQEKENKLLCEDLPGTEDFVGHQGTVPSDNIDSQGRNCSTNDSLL

Cc1cccc(C)c1OCC(C)N (centres undefined)
inactive: [1]

CNCC(O)c1ccc(O)cc1 (centres undefined)
not listed: [10]
inactive: all other assays above

CC(C)(C(=O)O)c1ccc(C(O)CCCN2CCC(C(O)(c3ccccc3)c3ccccc3)CC2)cc1 (centres undefined)
inactive: [1]

NN=C(N)N
inactive: all assays above

O=C(CCCN1CCC(O)(c2ccc(Cl)cc2)CC1)c1ccc(F)cc1
inactive: [1]

NCC(O)c1ccc(O)cc1 (centres undefined)
not listed: [6]
inactive: all other assays above

CN(C)CC/C=C1\c2ccccc2COc2ccccc21
inactive: [1]

CC(CCc1ccccc1)NC(C)C(O)c1ccc(O)cc1 (centres undefined)
inactive: all assays above

NNCCc1ccccc1
inactive: [1]

CC(=O)CCCCn1c(=O)c2c(ncn2C)n(C)c1=O
inactive: [1]

Cc1ccc(S(=O)(=O)NC(=O)NN2CCCCCC2)cc1
inactive: [1]

Cc1ncc(CNC(=O)N(CCCl)N=O)c(N)n1
inactive: all assays above

O=C1CCC(N2C(=O)c3ccccc3C2=O)C(=O)N1 (centres undefined)
inactive: [1]

Nc1nc2c(ncn2COC(CO)CO)c(=O)[nH]1
inactive: [1]

CCC1(C2=NCCN2)Cc2ccccc2O1 (centres undefined)
inactive: all assays above

COc1ccccc1N1CCNCC1
not listed: [6] | [10]
inactive: all other assays above

Cc1cn[nH]c1
inactive: [1]

COc1ccc(Cl)cc1C(=O)NCCc1ccc(S(=O)(=O)NC(=O)NC2CCCCC2)cc1
inactive: [1]

COc1cc(Cc2cnc(N)nc2N)cc(OC)c1OC
inactive: [1]

O=C1NCN(c2ccccc2)C12CCN(CC1COc3ccccc3O1)CC2 (centres undefined)
inactive: all assays above

c1ccc(C2CC2)c(OCC2=NCCN2)c1
inactive: all assays above

CCCC(CCC)C(=O)O
inactive: [1]

CCCN1CCC[C@@H]2Cc3nc(N)ncc3C[C@H]21
inactive: all assays above

COC(=O)C1=C(C)NC(C)=C(C(=O)OCCN(C)Cc2ccccc2)C1c1cccc([N+](=O)[O-])c1 (centres undefined)
inactive: [1]

Nc1ccncc1
not listed: [6]
inactive: all other assays above

CN(C)CC[C@@H](c1ccc(Br)cc1)c1ccccn1
inactive: [1]

COc1cc2c(c(OC)c1OC)-c1ccc(OC)c(=O)cc1[C@@H](NC(C)=O)CC2
inactive: [1]
active: [2] 0.0398 µM

CC(=O)[C@H]1CC[C@H]2[C@@H]3CC[C@H]4C[C@H](O)CC[C@]4(C)[C@H]3C(=O)C[C@]12C
inactive: all assays above

NC(=O)OCC(COC(N)=O)c1ccccc1
inactive: [1]

Cc1cccc(C)c1NC1=NCCCS1
not listed: [7]
inactive: all other assays above

Cn1cnc([N+](=O)[O-])c1Sc1ncnc2nc[nH]c12
inactive: [1]

CCCN1CCC[C@@H]2Cc3[nH]ncc3C[C@H]21
inactive: [3] | [4] | [5] | [6] | [9] | [10]

COC[C@H]1OC(=O)c2coc3c2[C@@]1(C)C1=C(C3=O)C2CCC(=O)[C@@]2(C)C[C@H]1OC(C)=O (some centres undefined)
inactive: [3] | [5] | [6] | [9]
active: [7] 8.28 µM | [10] 11.9 µM

CCCC(C)(COC(N)=O)COC(=O)NC(C)C (centres undefined)
not listed: [6]
inactive: all other assays above

Cc1ccc(S(=O)(=O)N[C@@H](CCCCN)C(=O)CCl)cc1
inactive: [1] | [2] | [3] | [5] | [8] | [9]

Cc1cc2c(C(C)C)c(O)c(O)c(C=O)c2c(O)c1-c1c(C)cc2c(C(C)C)c(O)c(O)c(C=O)c2c1O
active: [10] 15 µM

C=C(C)[C@H]1Cc2c(ccc3c2O[C@@H]2COc4cc(OC)c(OC)cc4[C@@H]2C3=O)O1
active: [1] 5.62 µM | [2] 1.41 µM
inactive: [3] | [5] | [8] | [9] | [10]

CC[N+](C)(C)c1cccc(O)c1
active: [7] 0.0059 µM
inactive: [1]

CN1C[C@H](CNC(=O)OCc2ccccc2)C[C@@H]2c3cccc4c3c(cn4C)C[C@H]21
active: [2] 15.8 µM | [7] 3.29 µM | [8] 7.38 µM
not listed: [1] | [4]
inactive: all other assays above

CNCCC(Oc1ccc(C(F)(F)F)cc1)c1ccccc1 (centres undefined)
inactive: [6]

Cc1cccc(C)c1NC(=O)CN1CCCC1=O
inactive: [3] | [4] | [5] | [6] | [9] | [10]

NCC(CC(=O)O)c1ccc(Cl)cc1 (centres undefined)
not listed: [6]
inactive: all other assays above

CC(=O)[C@H]1CC[C@H]2[C@@H]3CC[C@H]4C[C@](C)(O)CC[C@]4(C)[C@H]3CC[C@]12C
inactive: [3] | [4] | [5] | [6] | [9] | [10]

O=c1[nH]c2ccccc2n1CCCN1CCC(n2c(=O)[nH]c3cc(Cl)ccc32)CC1
inactive: [1] | [3] | [5] | [9] | [10]
active: [7] 1.17 µM | [8] 10.4 µM

COc1ccc(C(CN(C)C)C2(O)CCCCC2)cc1 (centres undefined)
active: [6] 5.36 µM
inactive: [3] | [4] | [5] | [9] | [10]

CC(C)=CCOc1c2occc2cc2ccc(=O)oc12
inactive: [3] | [4] | [5] | [9] | [10]

Clc1cccc(N2CCNCC2)c1
inactive: [1] | [2] | [8]

c1ccc2c(c1)OCC(C1=NCCN1)O2 (centres undefined)
active: [1] 20 µM | [2] 7.94 µM | [10] 7.52 µM
not listed: [4] | [6]
inactive: all other assays above

N#CC(C#N)=Cc1ccc(O)c(O)c1
active: [10] 16.8 µM
not listed: [6] | [7]
inactive: all other assays above

CC(O)(CS(=O)(=O)c1ccc(F)cc1)C(=O)Nc1ccc(C#N)c(C(F)(F)F)c1 (centres undefined)
inactive: [3] | [4] | [5] | [6] | [9] | [10]

COc1ccc(Cc2nccc3cc(OC)c(OC)cc23)cc1OC
inactive: [1] | [2] | [7] | [8]

OCCN1CCN(CCCN2c3ccccc3Sc3ccc(C(F)(F)F)cc32)CC1
active: [7] 3.29 µM | [8] 9.28 µM

CC[C@@H](CO)NC(=O)[C@@H]1C=C2c3cccc4c3c(cn4C)C[C@H]2N(C)C1
active: [10] 10.6 µM
inactive: [3] | [5] | [6] | [9]

CCn1cc(C(=O)O)c(=O)c2ccc(C)nc21
inactive: [1] | [2] | [7] | [8]

C[C@@H]1O[C@@H](O[C@H]2C[C@@H](O)[C@]3(CO)[C@H]4[C@H](O)C[C@]5(C)[C@@H](C6=CC(=O)OC6)CC[C@]5(O)[C@@H]4CC[C@]3(O)C2)[C@H](O)[C@H](O)[C@H]1O
not listed: [1] | [2]
inactive: all other assays above

Fc1ccc(C(OCCN2CCN(CCCc3ccccc3)CC2)c2ccc(F)cc2)cc1
active: [2] 12.6 µM
not listed: [1] | [4] | [8]
inactive: all other assays above

O=c1[nH]cc(F)c(=O)[nH]1
inactive: [1]
active: [7] 9.28 µM | [8] 10.4 µM

NCC1(CC(=O)O)CCCCC1
not listed: [6]
inactive: all other assays above

O=c1[nH]c2ccccc2n1C1CCN(CCCC(c2ccc(F)cc2)c2ccc(F)cc2)CC1
active: [7] 10.4 µM
inactive: [3] | [5] | [6] | [9] | [10]

CN(C)C(=O)C(CCN1CCC(O)(c2ccc(Cl)cc2)CC1)(c1ccccc1)c1ccccc1
active: [1] 12.6 µM | [7] 7.38 µM | [8] 8.28 µM

CC[N+](CC)(CC)CC
inactive: [1] | [2]
active: [7] 4.15 µM

O=c1c(O)c(-c2ccc(O)c(O)c2)oc2cc(O)cc(O)c12
inactive: [1]
active: [6] 6.75 µM | [7] 10.4 µM

CC[C@@H](CO)NC(=O)[C@@H]1C=C2c3cccc4[nH]cc(c34)C[C@H]2N(C)C1
inactive: [3] | [4] | [5] | [9]
